Source: PubChem BioAssay
VP16 counter: Gal4-VP16 reporter inhibition counter-screen; 3.5% of 310,000 active; Potency, µM (highest dose often 53.6 µM), for inactives: at the highest dose activity, negative = inhibition, most hits filed as inhibitors; AID 2546; Drosophila S2 Gal4-VP16 UAS-luciferase, luminescence, 20 h;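 note: Gal4-VP16 expression switched on by copper sulfate through the metallothionein promoter; nearly all actives have a fitted effect of over 50% in size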
RORgamma inh: blocks mouse ROR gamma transcriptional activity | P51450 | Drosophila S2 Gal4-RORgamma UAS-luciferase reporter, 20 h | Potency, µM (series often up to 53.6 µM), without a hit: top-dose activity change, negative = inhibition, most hits filed as inhibitors | 5.4% of 310,000 active | AID 2551; note: nearly all actives have a fitted effect of over 60% in size
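Compounds are pin-transferred onto Drosophila Schneider cells expressing a copper-inducible Gal4–ROR gamma transactivation domain fusion. After 1 hr, copper sulfate is added to 700 uM final; luciferase is read 20 hr later.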
Sfp inh: blocks B. subtilis Sfp PPTase activity. Q9F4F7. Biochemical Sfp PPTase activity, qHTS. Potency, µM, for the others: largest response in the series, negative = inhibition, most hits filed as inhibitors. 3.5% of 310,000 active. AID 1490;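 note: the enzyme is Sfp with the accession as filed and its product quenches rhodamine fluorescence; 0% = enzyme reaction without inhibitor and -100% = no enzyme wells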
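Compounds were incubated with enzyme (final 15 nM) for 15 min at room temperature before substrate addition started the reaction. Fluorescence at 525 nm excitation, 598 nm emission was recorded immediately and after 30 minutes.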
PLK1 PBD block: PLK1 (human) polo-box domain binding inhibition | P53350 | Potency, µM, inactives show max response, negative = inhibition, most hits filed as inhibitors | 2.8% of 360,000 active | Plk1 PBD binding of FITC phosphopeptide, fluorescence polarization; note: series mostly up to about 57 µM; nearly all actives have a fitted effect of over 65% in size
Target sequence (P53350 whole entry, looked up, the tested form may be a part): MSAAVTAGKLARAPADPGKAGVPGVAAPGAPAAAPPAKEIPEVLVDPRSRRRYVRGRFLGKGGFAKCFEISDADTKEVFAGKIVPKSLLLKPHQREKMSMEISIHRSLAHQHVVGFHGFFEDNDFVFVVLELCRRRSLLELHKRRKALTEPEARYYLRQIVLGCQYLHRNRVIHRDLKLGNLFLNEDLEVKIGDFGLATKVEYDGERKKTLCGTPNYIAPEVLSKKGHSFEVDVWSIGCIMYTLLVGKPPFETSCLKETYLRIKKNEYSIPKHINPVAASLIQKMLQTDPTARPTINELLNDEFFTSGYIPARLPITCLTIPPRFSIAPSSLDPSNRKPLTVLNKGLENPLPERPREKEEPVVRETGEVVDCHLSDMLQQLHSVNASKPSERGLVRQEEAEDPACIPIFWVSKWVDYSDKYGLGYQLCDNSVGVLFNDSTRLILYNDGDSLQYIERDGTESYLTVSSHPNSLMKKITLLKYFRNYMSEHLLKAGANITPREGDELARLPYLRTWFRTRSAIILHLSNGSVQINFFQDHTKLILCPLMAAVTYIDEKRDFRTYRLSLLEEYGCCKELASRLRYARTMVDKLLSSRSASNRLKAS
ALDH1A1 block: inhibitors of human aldehyde dehydrogenase 1A1; Purified ALDH1A1, NADH fluorescence, propionaldehyde substrate; 7.3% of 220,000 active; Potency, µM (titrated, usually from 75.3 µM), for the others: at the top dose activity, negative = inhibition, hits mostly inhibitors; AID 1030; active = well fitted inhibition curve with a large enough effect, not every such curve was filed as active; inconclusive = small, poorly fitted or top-dose-only effect, or another doubt; inactive = no such curve, though single readings can be large or run the other way;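 note: plate controls were no enzyme wells and a reference inhibitor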
TbPYK inh: confirmation of Trypanosoma brucei pyruvate kinase inhibitors | shares compounds with PLK1 PBD block | recombinant TbPYK, Kinase-Glo ATP luminescence | Potency, µM (doses to about 76.9 µM), inactives show top-dose activity change, negative = inhibition, usual class: inhibitors | 67% of 890 active | AID 720569; note: nearly all actives have a fitted effect of over 70% in size
TbPYK orthogonal: TbPYK inhibition, orthogonal confirmation; shares compounds with PLK1 PBD block; recombinant TbPYK, ADP-Glo luminescence, 60 min; Potency, µM (doses to about 76.9 µM), inactives show top-dose activity change, negative = inhibition, most hits filed as inhibitors; 62% of 890 active; AID 720584; note: nearly all actives have a fitted effect of over 75% in size
Numbers without * were called inactive; ? = inconclusive; / = no result shown; [ ] = another dose, or the depositor's remark. This is a sample that favours compounds with a hit; in the whole collection about 12% have one here. Unless noted, calls come from the whole dose curve; as a rule, active = well fitted curve in the direction sought with a large enough effect; inconclusive = small, poorly fitted or top-dose-only effect, or another doubt; inactive = no such curve, though single readings can be large; an effect the other way counts as inactive or inconclusive. Unless noted, % is set by controls: 0 for no effect and ±100 for the full control effect; potency is the fitted concentration of half-maximal effect.

SMILES	VP16 counter	RORgamma inh	Sfp inh	PLK1 PBD block	ALDH1A1 block	TbPYK inh	TbPYK orthogonal
Cc1cc(N2CCCCC2)ccc1C=C1C(=O)N(C)C(=S)N(C)C1=O	4.0%	?	-92.2%	3.36µM*	31.6µM*	20µM*	?
Cc1nn(Cc2ccccc2)c(C)c1C=C1C(=O)NC(=S)NC1=O	?	7.4%	-96.9%	15µM*	?	6.31µM*	?
CN1CCC2(CC1)CCN(C(=O)Oc1ccccc1)CC2	17.2%	-6.6%	15.2%	/	6.3%	/	/
O=C(O)CCC(=O)NCCC1=c2ccccc2=N/C1=C\c1c(O)n(Cc2ccc(F)cc2)c(=S)[nH]c1=O	2.2%	-10.4%	35.5µM*	1.19µM*	/	4.47µM*	14.1µM*
CCN1C(=O)/C(=C/c2ccc3c(c2)CCN3CCCCl)C(=O)NC1=S	3.9%	11.2%	44.7µM*	1.5µM*	0.199µM*	?	?
O=C1NC(=S)N(C2CC2)C(=O)/C1=C/c1ccc2c(c1)CCN2CCCCl	-0.6%	-7.5%	20µM*	1.5µM*	0.891µM*	6.31µM*	?
CC(C)n1cnc2c(C(=O)N[C@H]3CN4CCC3CC4)cc(Cl)cc21	-11.3%	-10.7%	-4.8%	/	2.1%	/	/
COC(=O)C1=C(C(=O)OC)SC2(S1)C(C(=O)OC)=C(C(=O)OC)Sc1c2ssc1=O	/	/	/	1.19µM*	/	11.2µM*	14.1µM*
C[C@]12CCC3C(CC[C@H]4C[C@H](O)CC[C@]34C)[C@@H]1CC[C@@H]2C(=O)CO (stereo partly drawn)	/	/	-10.2%	/	19.4%	/	/
Cc1cccc(-n2c(C)nc3ccccc3c2=O)c1C	-6.4%	13.0%	20.0%	-8.3%	-3.4%	/	/
COc1cc(C=C2C(=O)NC(=O)NC2=O)cc(OC)c1OC	1.1%	27.9%	31.6µM*	10.6µM*	/	14.1µM*	28.2µM*
CCN(CC)c1ccc(C=C2C(=O)NC(=S)NC2=O)cc1	14.1%	41.0%	3.16µM*	2.67µM*	0.112µM*	15.8µM*	14.1µM*
Cc1ccc(N2C(=O)NC(=O)/C(=C\c3cc(C)n(-c4cc(C(=O)O)cc(C(=O)O)c4)c3C)C2=O)cc1	-1.9%	-5.1%	12.4%	?	/	/	/
O=c1[nH]c(=S)n(Cc2ccco2)c(O)c1C=NCc1cccs1	-3.1%	-1.6%	-1.2%	-26.0%	7.94µM*	?	-28.8%
CN1C(=O)C(=Cc2sc(=O)n(-c3ccccc3)c2N(C)C)C(=O)N(C)C1=O	-6.7%	-27.6%	1.8%	23.4%	/	/	/
CCN1CCN(c2ccc([N+](=O)[O-])cc2C=C2C(=O)NC(=O)NC2=O)CC1	-10.0%	-6.4%	44.7µM*	10.6µM*	-1.1%	20µM*	?
O=c1[nH]cnc2[nH]cc(CN3CCCCC3)c12	/	/	/	/	4.3%[13.5 µM]	/	/
O=C(O)C(Oc1nc(=S)[nH]c(=S)[nH]1)(c1ccc(Cl)cc1)c1ccc(Cl)cc1	/	/	/	/	3.6%[13.5 µM]	/	/
O=C1NC(=O)C(=Cc2cccc(OCCOc3ccccc3)c2)C(=O)N1	?	?	44.7µM*	2.67µM*	/	?	?
O=C(CCS(=O)(=O)c1ccccc1)Nc1nnc(-c2ccco2)o1	?	?	?	-16.2%	/	/	/
